From PubChem BioAssay AID449762 (Southern Research Specialized Biocontainment Screening …, 2010)
Out of some 330,000 compounds screened, about 1,900 (0.58%) were called active. Inconclusive results (about 4%) are left out. A selection follows. Results with a measured potency or affinity are listed apart. Unmarked numbers belong to inactive results. Cut-off read from the data, not from the text of the source: inconclusive = inhibition above about 70% without an active follow-up result; inactive = below that.

Assay: M. tuberculosis growth inhibition, HTS (AID 449762);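 note: bacterial growth assessed after seven days of incubation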
Conditions: M. tuberculosis H37Rv growth inhibition, 7H9 media; at 25 µM; stronger effect = higher value

Structure (SMILES) | inhibition [%]
CSc1ccccc1OCc1cc(C(=O)N2CCSCC2)no1 | 4.18
COCC1CCN(C(=O)c2cc(COc3ccccc3SC)on2)C1 (stereo not drawn) | -1.2
CCOC(=O)[C@@]12C(=O)C(=O)N[C@]1(c1ccccc1)C1OCCCC12 (stereo partly drawn) | 1.95
COc1ccc(Cn2c(-c3ccc(C)cc3)nc3c(c(=O)c4ccccc4n3C)c2=O)cc1 | -5.96
Cn1c2ccccc2c(=O)c2c(=O)n(Cc3ccco3)c(-c3ccc(F)cc3)nc21 | 0.8
Cc1noc(C)c1CSCC(=O)Nc1cccc(C(F)(F)F)c1 | -7.37
CCCCCCc1cc2cc(C(=O)Nc3ccccc3)c(=O)oc2cc1O | -5.44
CCCCCCc1cc2cc(C(=O)NC)c(=N)oc2cc1O | 2.6
CCc1ccc(CNn2cnnc2SCC(=O)NC(C)(C)C)cc1 | -7.47
CC1CN(CC(=O)Nc2ccc([N+](=O)[O-])cc2Br)CC(C)O1 (stereo not drawn) | 0.73
NC(N)=NNC(=O)c1ccccc1Cl | -5.25
CCC/C(=N/NC(=O)c1ccccc1Cl)c1ccccc1 | 8.2
CN(Cc1ccccc1)CC(O)COc1ccc(CNCc2nccn2C)cc1 (stereo not drawn) | -8.78
NC(=O)CC(NC(=O)c1ccccc1)c1ccc(N2CCC(Cc3ccccc3)CC2)c([N+](=O)[O-])c1 (stereo not drawn) | 5.54
CCCCCn1c(-c2ccco2)nc2nc3ccccc3nc21 | 16.5
CC(C)OCCCn1c(-c2ccco2)nc2nc3ccccc3nc21 | 0.09
C/C(=N\OCC(=O)Nc1ccccc1C(C)(C)C)c1ccc2c(c1)OCCO2 | 9.78
O=C(Cn1cnc2scc(-c3ccc(Br)cc3)c2c1=O)N1CCOCC1 | 2.04
Clc1ccc(CNC23CN4CN(CN(C4)C2)C3)c(Cl)c1 | -14.8
O=C(Nc1ccncc1)c1cc(S(=O)(=O)N2CCCC2)ccc1Cl | 5.2
N#Cc1nc(-c2ccc(OCc3ccccc3Cl)cc2)oc1NCCCn1ccnc1 | 0.78
N#Cc1nc(-c2ccc(OCc3ccc(Cl)cc3)cc2)oc1NCCCn1ccnc1 | 0.8
COc1ccc(C2C(C(C)=O)=C(O)C(=O)N2c2cccnc2)c(OC)c1 (stereo not drawn) | -10.5
Cc1cccc(N2C(=O)C(Cl)=C(N3CCOCC3)C2=O)c1 | -0.44

Structure (SMILES) | inhibition [%]
O=C1C(Cl)=C(N2CCOCC2)C(=O)N1c1cccc(C(F)(F)F)c1 | 8.59
CCOCC(=O)N1CCC(Cc2ccccc2)CC1 | 12.3
CCOC(=O)C(=O)N1CCC(Cc2ccccc2)CC1 | 1.59
Cc1oc(-c2ccccc2F)nc1CSCC(=O)NC1CCCC1 | -11.2
CC(C)(Oc1ccc(F)cc1)C(=O)OCC(=O)c1ccc(S(C)(=O)=O)cc1 | 3.45
CCOC(=O)c1nn(-c2cccc(Cl)c2)c2nc(Nc3ccccc3)cc(=O)n12 | -3.5
CCOC(=O)c1nn(-c2ccc(F)cc2)c2nc(Nc3ccccc3)cc(=O)n12 | 38.7
O=C(Nc1ccccc1)C1CC(=O)n2ncnc2N1 (stereo not drawn) | -4.59
Cc1ccc(S(=O)(=O)N2[C@@H](c3ccc(Br)cc3)C(C(=O)O)=CC[C@H]2c2ccc(Cl)cc2)cc1 | 9.55
CCN(CC)C(=O)c1ccc(C(=O)c2c(C)cc(C)cc2C)cc1 | -0.54
COc1ccc2c(Cl)c(-c3nnc(SCC(=O)c4ccccc4)n3C)sc2c1 | 5.59
COc1ccc2c(Cl)c(-c3nnc(SCC(N)=O)n3C)sc2c1 | -4.23
COc1ccc(NC(=O)c2ccc3c(=O)n(-c4ccc(OC)cc4OC)c(=S)[nH]c3c2)c(OC)c1 | 40
CC(=O)c1cccc(CN2CCC(CO)(CCCc3ccccc3)CC2)c1 | -3.4
Cc1ccccc1-c1ncc(CN2CCC(CO)(CCCc3ccccc3)CC2)cn1 | 22.1
Cc1cc(C)c(NC(=O)c2cn3c4c(c(N5CCN(C)CC5)c(F)cc4c2=O)OCC3C)c(C)c1 (stereo not drawn) | 9.2
Cc1c(-n2cc(C(=O)O)c(=O)c3cc(F)c(N4CCCC4)c(F)c32)c(=O)n(-c2ccccc2)n1C | 5.31
CCOc1cc(S(=O)(=O)N2CCN(S(=O)(=O)CC)CC2)c(OCC)cc1-n1cnnn1 | 0.44
O=C(O)/C=C/C(=O)Nc1nccs1 | -2.62
O=C1C(C=NCCCN2CCCC2=O)=C(O)c2ccccc21 | -5.89
COc1ccc(Cl)cc1NS(=O)(=O)c1cccc(C(=O)NC2CC2)c1 | 1.57
COc1ccc(-c2oc(NC(C)=O)c(C#N)c2-c2ccc(OC)cc2)cc1 | 3.57
COc1ccc(-c2oc(NC(=O)c3ccc(C)cc3)c(C#N)c2-c2ccc(OC)cc2)cc1 | 5.32
Cc1cc(C(=O)O)cc(S(=O)(=O)Nc2c(C)nn(C)c2C)c1C | -1.21

Structure (SMILES) | inhibition [%]
COc1cccc2cc(C(=O)OCc3ccccc3)c(=O)oc12 | 10.5
CN1OC(COC(=O)c2ccccc2)CC1c1ccccc1 (stereo not drawn) | 66.5
CN1OC(COC(=O)c2ccc(Cl)cc2)CC1c1ccccc1 (stereo not drawn) | 19.7
CCCn1cc(S(=O)(=O)c2ccc(F)cc2)c(=O)c2cc(OCC)ccc21 | 4.19
CC(=O)Nc1ccc(S(=O)(=O)Oc2cccc(/C=N/N=C3/NC(=O)C(CC(=O)O)S3)c2)cc1 (stereo not drawn) | -3.02
O=C(Nc1ccc(Cl)cc1C(F)(F)F)C(Sc1cccc[n+]1[O-])c1ccccc1 (stereo not drawn) | 16.4
O=C(Nc1cccc(C(F)(F)F)c1)C(Sc1cccc[n+]1[O-])c1ccccc1 (stereo not drawn) | 0.11
CS(=O)(=O)N(CC(=O)Nc1ccc(Br)cc1F)C1CCCCC1 | -1.79
CC(=O)NCCC(=O)Nc1ccc(C(N)=O)cc1 | 3.35
O=C(/C=C/c1ccc([N+](=O)[O-])cc1)OCC(=O)N1c2ccccc2Sc2ccccc21 | 3.32
CC(C)(C)c1ccc(C(=O)C=[N+]=[N-])cc1 | -1.15
CCOc1ccc(C(=O)/C=C/c2ccccc2C(F)(F)F)cc1 | 9.8
COc1ccc(CC(=O)NNC(=O)CCc2ccccc2)cc1OC | 0.55
O=C(NCC(O)c1ccccc1)c1ccccc1 (stereo not drawn) | -1.58
Cc1ccc(C)c(Cc2c(C)nc3c(C(=O)NCc4ccc5c(c4)OCO5)cnn3c2C)c1 | 65.9
CN1C(=O)/C(=C/c2ccc(OCc3cccc(F)c3)cc2)NC1=S | 14.5
COc1ccc(NC(=S)Nc2ccccn2)cc1 | -2.6
CCCNC(=S)Nc1ccccc1 | 0.1
CCCNC(=S)Nc1ccc(Oc2ccccc2)cc1 | -11
Cc1cccc(NC(=S)Nc2ccccn2)c1 | -7.66
N#Cc1cc2c(nc1SCc1cccnc1)CCCCC2 | 7.53
CC1CCN(S(=O)(=O)c2ccc(S(=O)(=O)N3CCC4(CC3)OCCO4)cc2)CC1 | 0.35
Cc1cc(NC(=O)/C=C/C(=O)N(CC(=O)NC2CCCC2)c2cccc3ccccc23)no1 | -2.08
COc1ccc(CCNCC2C(Oc3ccc(Cl)cc3)C(=O)N2c2ccccc2C)cc1OC (stereo not drawn) | 11.7

Structure (SMILES) | inhibition [%]
COC(=O)c1ccc2c(=O)[nH]c(COC(=O)CCC(=O)c3ccc(Cl)cc3)nc2c1 | 0.04
Cc1cc(=O)c2ccc3ccccc3c2[nH]1 | 10.2
CCCc1c(C)nc2ccc(OC)cc2c1SCCC(=O)O | -2.63
COc1ccc(C(=O)Nc2cc3c(cc2Cl)OCCCO3)cc1 | 5.96
COc1cccc(NC(=O)CSc2nc3n[nH]c(C)c3c(=N)n2-c2cccc(OC)c2)c1 | -0.47
CCc1ccccc1NC(=O)CSc1nc2n[nH]c(C)c2c(=N)n1-c1cccc(OC)c1 | 7.97
O=C(CSc1ccc(Br)cc1)N1CCN(C(=O)c2ccco2)CC1 | 2.56
O=C(c1ccc2c(c1)OCO2)C1CCCN(Cc2cn[nH]c2-c2ccccc2)C1 (stereo not drawn) | 4.84
COc1ccc(C(=O)C2CCCN(Cc3cn[nH]c3-c3ccccc3)C2)cc1OC (stereo not drawn) | 2.2
CC1Cc2cccc3c(O)c(C(=O)c4nn[nH]n4)c(=O)n1c23 (stereo not drawn) | 14.9
N#Cc1nc(COc2ccccc2)oc1N1CCCC1 | -0.06
CC(C)NC(=O)c1onc(CSc2cccc(F)c2)c1C(=O)O | 33.3
CC(C)NC(=O)c1onc(CSc2ccc(F)c(F)c2)c1C(=O)NC(C)C | 8.4
COc1ccc(C)cc1N(C(=O)c1snc(C(N)=O)c1N)C(C(=O)NC1CCCC1)c1ccc(F)cc1 (stereo not drawn) | 41.8
CCOC(=O)c1sc(NC(=S)NC(=O)c2cccc(Cl)c2)c(C(=O)OCC)c1C | 3.64
C#C[C@]1(O)CC[C@H]2[C@@H]3CCc4cc(OC)ccc4[C@H]3CC[C@@]21C | -0.52
C#C[C@]1(O)CC[C@H]2[C@@H]3CCc4cc(O)ccc4[C@H]3CC[C@@]21C | 2.29
Cc1cc(C)nc(Sc2nc(Nc3ccccc3)nc(Sc3nc(C)cc(C)n3)n2)n1 | -5.43
Cc1csc(SCCN2C(=O)c3ccccc3C2=O)n1 | 1.44
O=[N+]([O-])c1ccc2c(c1)oc1ccccc12 | -7.51
O=[N+]([O-])c1ccc2nc(-c3ccccc3)oc2c1 | -0.96
